# Records with an inconclusive call do not appear.
# Test: qHTS drug screen for cell cycle checkpoint inhibitors in PARPi-resistant BRCA-mutant ovarian cancer cell lines. (AID 1963452)
# Conditions: PEO1/OlaR viability, CellTiter-Glo luminescence, 96 h; measured here: PEO4 Z-AUC; stronger effect = lower value
# How it was run: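 PEO1, PEO4 and PEO1/OlaR ovarian cancer cells, 600 per well, exposed 96 h at 37C to a dilution series. Viability read by CellTiter-Glo luminescence, normalized to DMSO and empty wells; activity summarized as Z-AUC.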
row,SMILES,Z-AUC
1,CO[C@@H](C(=O)N1Cc2[nH]nc(NC(=O)c3ccc(N4CCN(C)CC4)cc3)c2C1)c1ccccc1,-0.117
2,Cc1c(NC(=O)c2ccc(C(C)(C)C)cc2)cccc1-c1cn(C)c(=O)c(Nc2ccc(C(=O)N3CCOCC3)cc2)n1,0.879
3,Cc1cnc(C(=O)O)c[n+]1[O-],-0.6
4,NC(=O)c1cnc(-c2ccc(C3(N)CCC3)cc2)c(-c2ccccc2)c1,-0.533
5,CCOC(CN1C(=O)[C@](CC(=O)Nc2ccc(C)cc2)(NC(=O)Nc2ccc(C)cc2)c2ccccc21)OCC,1.28

# Test: qHTS for identification of novel therapeutic agents for treatment of microphthalmiaassociated transcription factor (MiT) renal cell carcinoma (RCC) (AID 1963991)
# Conditions: TFE3-RCC UOK109 viability, CellTiter-Glo, 48 h; measured here: UOK109 Z-AUC; stronger effect = lower value
# How it was run: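 Curves over 11 concentrations were fitted to CellTiter-Glo luminescence, scaled between empty wells (0%) and DMSO (100%) viability. Cells were UOK109, UOK124 and UOK145 TFE3-fusion RCC lines at 500/well, exposed 48 hours at 37 C.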
row,SMILES,z-score
1,O=C(CCc1ccc(O)cc1)c1c(O)cc(O)cc1O[C@@H]1O[C@H](CO)[C@H](O)[C@H](O)[C@H]1O,-0.101
2,COc1ccc(Cc2ccc(NC(N)=O)cc2)cc1-c1cccc(Cl)c1,0.762
3,Nc1ncnc2c1ncn2[C@@H]1O[C@H](CO)C[C@@H]1O,0.12
4,CN(C)c1cc(NC(=O)CNC(C)(C)C)c(O)c2c1C[C@@H]1C[C@H]3[C@H](N(C)C)C(=O)C(C(N)=O)=C(O)[C@@]3(O)C(=O)C1=C2O,1.85
5,O=C(O)C=Cc1ccc(O)c(O)c1,1.03
6,O=C(NC1CCOCC1)c1ccc(-c2cc(-c3cn[nH]c3-c3ccccn3)ccn2)cc1,0.905
7,Nc1ncnc2c1ncn2[C@@H]1O[C@@H](CO)[C@H](O)[C@H]1O,0.834
8,O=C(O)C(O)Cc1ccc(O)c(O)c1 (centres undefined),0.888
9,O=c1ccn([C@@H]2O[C@H](CO)[C@H](O)[C@H]2O)c(=O)[nH]1,0.533
10,CC(C)(C)NC(=O)Nc1cccc(Nc2ncc(F)c(NC(C)(C)CO)n2)c1,1.09
11,NC1CCC(Nc2nc(Nc3ccc(C(=O)N4CCCCC4)cc3)c3ncn(-c4cccc(F)c4)c3n2)CC1 (centres undefined),0.32
12,Cc1cnc(C(=O)O)c[n+]1[O-],1.58

# Same assay, conditions: TFE3-RCC viability, CellTiter-Glo, 48 h; measured here: UOK124 Z-AUC; stronger effect = lower value
row,SMILES,z-score
1,O=C(CCc1ccc(O)cc1)c1c(O)cc(O)cc1O[C@@H]1O[C@H](CO)[C@H](O)[C@H](O)[C@H]1O,0.0784
2,COc1ccc(Cc2ccc(NC(N)=O)cc2)cc1-c1cccc(Cl)c1,0.853
3,Nc1ncnc2c1ncn2[C@@H]1O[C@H](CO)C[C@@H]1O,0.223
4,CN(C)c1cc(NC(=O)CNC(C)(C)C)c(O)c2c1C[C@@H]1C[C@H]3[C@H](N(C)C)C(=O)C(C(N)=O)=C(O)[C@@]3(O)C(=O)C1=C2O,0.166
5,O=C(O)C=Cc1ccc(O)c(O)c1,0.19
6,O=C(NC1CCOCC1)c1ccc(-c2cc(-c3cn[nH]c3-c3ccccn3)ccn2)cc1,1.11
7,Nc1ncnc2c1ncn2[C@@H]1O[C@@H](CO)[C@H](O)[C@H]1O,0.529
8,O=C(O)C(O)Cc1ccc(O)c(O)c1 (centres undefined),1.07
9,O=c1ccn([C@@H]2O[C@H](CO)[C@H](O)[C@H]2O)c(=O)[nH]1,0.584
10,CC(C)(C)NC(=O)Nc1cccc(Nc2ncc(F)c(NC(C)(C)CO)n2)c1,-0.121
11,NC1CCC(Nc2nc(Nc3ccc(C(=O)N4CCCCC4)cc3)c3ncn(-c4cccc(F)c4)c3n2)CC1 (centres undefined),0.539
12,Cc1cnc(C(=O)O)c[n+]1[O-],0.716
